According to PubChem BioAssay (NCATS):
Results filed as inconclusive are left out. Where a call stands in place of a potency, no number is given. A number with no mark means an inactive call. Active and inactive are the calls of the source. Calls follow the shape of the dose curve; as a rule, active = well fitted curve in the direction sought with a large enough effect; inconclusive = small, poorly fitted or top-dose-only effect, or another doubt; inactive = no such curve, though single readings can be large; an effect the other way counts as inactive or inconclusive.

Columns and labels:
[1] = target: Cellular tumor antigen p53 (Homo sapiens) (UniProt P04637); experiment: Primary qHTS for small molecule compounds that upregulate eGFP-tagged delta133p53alpha (in N-terminal) cells. (AID 2060322); settings: NCI-H358 eGFP-delta133p53alpha fluorescence, 24 h; activation: stronger effect = higher value; also: nearly all actives have a fitted effect of over 75% in size; also: potency is read from the fitted curve at half-maximal effect
Sequence of Cellular tumor antigen p53 (Homo sapiens) (P04637 whole entry, looked up): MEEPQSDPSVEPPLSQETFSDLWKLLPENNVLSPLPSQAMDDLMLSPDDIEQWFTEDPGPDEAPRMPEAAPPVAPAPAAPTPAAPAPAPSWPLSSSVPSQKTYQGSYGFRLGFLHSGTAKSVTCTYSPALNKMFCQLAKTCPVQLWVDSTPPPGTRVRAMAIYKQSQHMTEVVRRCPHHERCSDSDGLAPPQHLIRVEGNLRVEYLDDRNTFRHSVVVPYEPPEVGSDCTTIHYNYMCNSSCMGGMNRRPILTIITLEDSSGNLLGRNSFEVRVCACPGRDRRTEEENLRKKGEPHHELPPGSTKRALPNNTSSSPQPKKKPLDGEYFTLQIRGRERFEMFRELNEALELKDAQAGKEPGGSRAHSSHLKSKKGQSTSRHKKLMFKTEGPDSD
Outline: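 NCI-H358 cells pre-induced 24 h with 10 ng/ml doxycycline to express N-terminal eGFP-delta133p53alpha, then dosed 24 h at 37C without doxycycline; fixed, Hoechst-stained, GFP intensity by laser scanning cytometry, normalized to DMSO (0%) and 57.5 uM 5-azacytidine (100%).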

[2] = target: Aldehyde dehydrogenase, mitochondrial (Homo sapiens) (UniProt P05091); experiment: qHTS for Inhibitors of the Aldehyde Dehydrogenase Family (ALDH2) Primary screen (AID 2061308); settings: ALDH2 enzyme inhibition qHTS, 1536-well; series mostly up to 56 µM; also: nearly all actives have a fitted effect of over 55% in size
[3] = target: Retinaldehyde dehydrogenase 3 (Homo sapiens) (UniProt P47895); experiment: qHTS for Inhibitors of the Aldehyde Dehydrogenase Family (ALDH1A3) Primary screen (AID 2061315); settings: ALDH inhibition qHTS; series mostly up to 56 µM

## C=CC(C)(C)C12Nc3c(ccc4c3OC(C)(C)C=C4)C1(O)CC1C(=O)N3CCCC3C(=O)N12 (stereo not given)
[1]
  activation: -0.763%
[2]
  Potency: inactive
[3]
  Potency: inactive

## CC[C@@H](C)[C@H]1C(=O)O[C@H](C(C)C)C(=O)N(C)[C@@H](C(C)C)C(=O)O[C@H](C(C)C)C(=O)N(C)[C@@H](C(C)C)C(=O)O[C@H](CC(C)C)C(=O)N1C
[1]
  activation: 22.3%
[2]
  Potency: inactive
[3]
  Potency: inactive

## OC[C@H]1O[C@@H](Oc2cc(O)c3c(c2)O[C@@H](c2ccc(O)cc2)[C@H](O)C3)[C@H](O)[C@@H](O)[C@@H]1O
[1]
  activation: 4.46%
[2]
  Potency: inactive
[3]
  Potency: inactive

## CC(=O)c1ccc(OCC(=O)N2CCCCC2)cc1
[1]
  activation: -3%
[2]
  Potency: inactive
[3]
  Potency: inactive

## C[C@@H]1N[C@H]2N(C1=O)c1ccccc1[C@@]2(O)C[C@@H]1C(=O)N[C@@H](C)c2nc3ccccc3c(=O)n21
[1]
  activation: -22.9%
[2]
  Potency: inactive
[3]
  Potency: inactive

## O=C(O[C@H]1[C@@H]2C=CO[C@@H](O[C@@H]3O[C@H](CO)[C@@H](O)[C@H](O)[C@H]3O)[C@@H]2[C@@]2(CO)O[C@@H]12)c1ccc(O)cc1
[1]
  activation: 4.58%
[2]
  Potency: inactive
[3]
  Potency: inactive

## O=C(Nc1cc(C(F)(F)F)ccc1N1CCCCC1)c1ccncc1
[1]
  activation: -17.9%
[2]
  Potency: inactive
[3]
  Potency: inactive

## NC(N)=NC(=O)c1cnn(-c2cccc3ncccc23)c1C1CC1
[1]
  activation: 25%
[2]
  Potency: inactive
[3]
  Potency: inactive

## CC1(C)CC[C@]2(C(=O)O[C@@H]3O[C@H](CO)[C@@H](O)[C@H](O)[C@H]3O)CC[C@]3(C)C(=CCC4[C@@]5(C)C[C@@H](O)[C@H](O)[C@](C)(C(=O)O)C5CC[C@]43C)C2C1O (stereo not given in full)
[1]
  activation: -2.68%
[2]
  Potency: inactive
[3]
  Potency: inactive

## C[C@@H]1C(=O)O[C@H]2[C@H]1CC[C@@]1(C)C(=O)C=C[C@@](C)(O)[C@H]21
[1]
  activation: 15.2%
[2]
  Potency: inactive
[3]
  Potency: inactive

## C=C1C(OC(C)=O)[C@@]23CCC4[C@](C)(C(=O)O)CCC[C@@]4(C)[C@]2(O)CC[C@H]1C3 (stereo not given in full)
[1]
  activation: 8.93%
[2]
  Potency: inactive
[3]
  Potency: inactive

## CC1C(O)C(O)C2C(C(=O)OCCc3ccc(O)cc3)=COC(O[C@@H]3O[C@H](CO)[C@@H](O)[C@H](O)[C@H]3O)C12 (stereo not given in full)
[1]
  activation: 11.5%
[2]
  Potency: inactive
[3]
  Potency: inactive

## O=C(O)CCc1cccc(O[C@@H]2O[C@H](CO)[C@@H](O)[C@H](O)[C@H]2O)c1O
[1]
  activation: -6.87%
[2]
  Potency: inactive
[3]
  Potency: inactive

## CC(C)(O)C(=O)N1CCN(c2ccc(C(F)(F)F)c(C3=C(c4c[nH]c5ccccc45)C(=O)NC3=O)c2)CC1
[1]
  Potency: 26.9 µM (active)
[2]
  Potency: inactive
[3]
  Potency: inactive

## CC1(C)CCCC2(C)C1C(O)C=C(CO)C2(O)CO (stereo not given)
[1]
  activation: -13.7%
[2]
  Potency: inactive
[3]
  Potency: inactive

## CC1CCC2(C(=O)OC3OC(CO)C(O)C(O)C3O)CCC3(C)C(=CCC4C5(C)CC(O)C(O)C(C)(C(=O)O)C5CCC43C)C2C1(C)O (stereo not given)
[1]
  activation: -18.3%
[2]
  Potency: inactive
[3]
  Potency: inactive

## CC(C)CC(=O)NCCn1cc(C(=O)O)c(=O)cc1C(O)c1ccccc1 (stereo not given)
[1]
  activation: -1.53%
[2]
  Potency: inactive
[3]
  Potency: inactive

## Cc1cc(O)cc2c1O[C@](C)(CCC[C@H](C)CCC[C@H](C)CCCC(C)C)CC2
[1]
  activation: -16.4%
[2]
  Potency: inactive
[3]
  Potency: inactive

## C=CCc1ccc(O[C@@H]2O[C@H](CO)[C@@H](O)[C@H](O)[C@H]2O)c(OC)c1
[1]
  activation: -19.6%
[2]
  Potency: inactive
[3]
  Potency: inactive

## OCC1OC(Oc2cc(O)c3c(c2)OC(c2ccc(O)cc2)C(O)C3)C(O)C1O (stereo not given)
[1]
  activation: -25.2%
[2]
  Potency: inactive
[3]
  Potency: inactive

## COc1c(C)c2c(c(O)c1C/C=C(\C)CC/C=C(\C)CCC(=O)O)C(=O)OC2
[1]
  activation: 6.11%
[2]
  Potency: inactive
[3]
  Potency: inactive

## C[C@@H]1O[C@@H](O[C@H]2[C@@H]3C=CO[C@@H](O[C@@H]4O[C@H](CO)[C@@H](O)[C@H](O)[C@H]4O)[C@@H]3[C@@]3(CO)O[C@@H]23)[C@H](O)[C@H](OC(=O)/C=C/c2ccccc2)[C@H]1O
[1]
  activation: 0.763%
[2]
  Potency: inactive
[3]
  Potency: inactive

## CC1(C)CC2C(O)C3=C(CC(C)(O)C2C1)C(=O)OC3O (stereo not given)
[1]
  activation: 1.79%
[2]
  Potency: inactive
[3]
  Potency: inactive

## CC/C=C\C[C@H]1C(=O)C=C[C@@H]1CCCCCCCC(=O)O
[1]
  activation: -8.93%
[2]
  Potency: inactive
[3]
  Potency: inactive

## Cc1ccc(C(=O)N2CCN(c3ccc([N+](=O)[O-])cc3)CC2)cc1Cl
[1]
  activation: 1.91%
[2]
  Potency: inactive
[3]
  Potency: inactive
